Unmarked numbers belong to inactive results. No rule for the calls is given here.
B1: design_606_b60ff77f-1541-4e5f-8260-46d5e5f6b85e_2122_dldesign_0_cycle1_af2pred (protein)
chain: GMEEEKERALEEIRRAREEIKKVAEELKEVDPELAKKAEKVLERAERGLEEGEKNPIAAIGMAEIVRDQLENGKKLLAEKKA
B2: design_606_b60ff77f-1541-4e5f-8260-46d5e5f6b85e_1326_dldesign_0_cycle1_af2pred (protein)
chain: AEAEKKAEEAAKEAEKIYKEMLKAVETKSKEEAAKFAKEAAEKLKKLAKKIYEATGKVPLEVLLALAEARVIAKK
B3: design_606_b60ff77f-1541-4e5f-8260-46d5e5f6b85e_1785_dldesign_0_cycle1_af2pred (protein)
chain: MTPEERRARGEEELARLAKKIEEARKKAEEDGKKGSQDLFSLAERLENLAESAPEIAEEARALGEEARKLAEKLYS
B4: design_606_b60ff77f-1541-4e5f-8260-46d5e5f6b85e_2085_dldesign_0_cycle1_af2pred (protein)
chain: ERKQEAAELAERLLEKGEKGDEFTGSAYVTRAAHAIGEALGDEEVEKEIEEANKKDVKEGIKLAREKLEELRAA
B5: design_606_b60ff77f-1541-4e5f-8260-46d5e5f6b85e_2092_dldesign_0_cycle1_af2pred (protein)
chain: MEEEKKKKAKELGEKLVEEVKKAAEEAKKTAETGTPEDAEKAKLDLSKKVHEALSELAEIGQKYDWEEAEKAKKEVIEIGKKAVA
B6: design_606_b60ff77f-1541-4e5f-8260-46d5e5f6b85e_1152_dldesign_0_cycle1_af2pred (protein)
chain: EEAEKYLKEIEKAKEEAEKLAEELKEEGDSKAAAKAATAAAVAESAALAAKANPEKAKEAAEKAKKALEKAKKYAKESREKKKA
B7: design_606_b60ff77f-1541-4e5f-8260-46d5e5f6b85e_2053_dldesign_0_cycle1_af2pred (protein)
chain: SSSLIEENKKEAKEEFNKFAIENGEKRIKEAKELLKKDPEKGKEALKKVLEEAKKLKEKNPEAGEKVEKAAEKALKEA
B8: design_606_b60ff77f-1541-4e5f-8260-46d5e5f6b85e_1318_dldesign_0_cycle1_af2pred (protein)
chain: DVAAALAAAKAAAAAKMAEVKKYGAETAEAVKDAIDMGNIYGAGSLAEVMVGPEAGKIAKAAAEAAAKARELAAKA
B9: design_606_b60ff77f-1541-4e5f-8260-46d5e5f6b85e_1003_dldesign_0_cycle1_af2pred (protein)
chain: SMKEKEEKYKEAKEKLEKQREAVKEGEKLAKESPEMGLALMRAAVKRAEEVAKKLEKEDPEKGPEAKKMAEEVRKLAKEAEKKIKEEL
B10: design_606_b60ff77f-1541-4e5f-8260-46d5e5f6b85e_2039_dldesign_0_cycle1_af2pred (protein)
chain: SEEEEASKRNKELADKIREAVRNMREAYAAMQAALAAGDAAAAKAAADKALAQAKVLEELGLTSQAQSNAAKIKADLAAGLAALAA
B11: design_606_b60ff77f-1541-4e5f-8260-46d5e5f6b85e_1075_dldesign_0_cycle1_af2pred (protein)
chain: AEEKEKKAKEAAEKAEKFIEKAKKAIKEGDLFSAQAYVEAAKHAAEVAKKYDPEVGEKLLKKVEEVEKEI
B12: design_606_b60ff77f-1541-4e5f-8260-46d5e5f6b85e_1592_dldesign_0_cycle1_af2pred (protein)
chain: AAAAAAAAERAAIQKELDEIRDKYLEELEKNPENAEEIIKKAKEAVEALAKKHAKFAEEILKGGNGYVSLIEATAKMLERRKKEE
B13: design_606_b60ff77f-1541-4e5f-8260-46d5e5f6b85e_2343_dldesign_0_cycle1_af2pred (protein)
chain: DAEEHAKEAEKAIKEAKAYIEEAIKTGDSEKAHEARQKLAEAEYEAKKVYELDPEKGAKLLKKVEEVKKLLKELQK
B14: design_606_b60ff77f-1541-4e5f-8260-46d5e5f6b85e_1772_dldesign_0_cycle1_af2pred (protein)
chain: SKKEEVKERVKEVLERAKKVAERGKKAGVDINEASEMMALAYEAKAAAEAGHIEEAEKLMKKAEEKLKKLEKRAKELEA
B15: design_606_b60ff77f-1541-4e5f-8260-46d5e5f6b85e_1400_dldesign_0_cycle1_af2pred (protein)
chain: MAEAAQKAWENIAEAEYYAKKLKENPELKEEAKKIEEKIKKAKELLKKAQKTGDGELAKEAEKLAKEAAKEAKELVEK
B16: design_606_b60ff77f-1541-4e5f-8260-46d5e5f6b85e_2038_dldesign_0_cycle1_af2pred (protein)
chain: EAKEKAKLLKEAAKLAKEAAKAAADKEKAKKLATEAADLAIKAGDYKTNGYMESAILNAEAGNAEAAKAAAEKAAKRAEEKAKKL
B17: design_606_b60ff77f-1541-4e5f-8260-46d5e5f6b85e_1085_dldesign_0_cycle1_af2pred (protein)
chain: ATAKEAAEYAEKAREYMVELEYERIKAKREGDEETAKRLEKAIEEVREKLKKAREAMKAGDKEKALEYSKEALEIAKKAVEELKA
B18: design_606_b60ff77f-1541-4e5f-8260-46d5e5f6b85e_1625_dldesign_0_cycle1_af2pred (protein)
chain: MAKEKAKKEAKKLTEEAAKKIREAALKEENPLEVAKEITEEVLKKIEEIGKKAGLSEEEIEKLKKEAKKKLAAAAHEAYQERAEEEFE
B19: design_606_b60ff77f-1541-4e5f-8260-46d5e5f6b85e_2269_dldesign_0_cycle1_af2pred (protein)
chain: ITEDEVVEINNKGSKEGPLWKEAADYAIKALSYKIIAELVLSSENAEEDHKKALAKAEEYEAKYKEKLEKAEKAKKEK
B20: design_606_b60ff77f-1541-4e5f-8260-46d5e5f6b85e_1160_dldesign_0_cycle1_af2pred (protein)
chain: AEAARRAALVAKVDAAFDDAGKTISEAKEKTPEEAKALVDAAIAKANAEAKAHPEAAKGFNAVADTAKSMGERIIAEKLA
B21: design_606_b60ff77f-1541-4e5f-8260-46d5e5f6b85e_1676_dldesign_0_cycle1_af2pred (protein)
chain: DEAVKKAKELAKKLLEEAKKAAKKGDVETVKAIAKEAKAKAEEAEKNEGFKAAAELYSAYFRIEHMAESLA
B22: design_606_b60ff77f-1541-4e5f-8260-46d5e5f6b85e_1627_dldesign_0_cycle1_af2pred (protein)
chain: EEEKKKKYEELLKKAREEMEKLGKEFKKAVEKGDSKAASEAFRKAVKVAREAGEEAKKLGPEGEELEKELSQLLLEIAD
B23: design_606_b60ff77f-1541-4e5f-8260-46d5e5f6b85e_1596_dldesign_0_cycle1_af2pred (protein)
chain: SAAVKEKVAELTKKVNEARDNAFETGNWEEELAKIEKLAAEIAKVGNAEQAEAAEKGVNAMKSMAEALKEMEKK
B24: design_606_b60ff77f-1541-4e5f-8260-46d5e5f6b85e_1599_dldesign_0_cycle1_af2pred (protein)
chain: MPVVKAVSEYTKFVVSKMREAAAAGASEEELVGAVEEGEKYGEELGKKIGEEALEAVKDLSEMFKESARAAARARKA
B25: design_606_b60ff77f-1541-4e5f-8260-46d5e5f6b85e_1497_dldesign_0_cycle1_af2pred (protein)
chain: MEEESKKYIETATALLEEAKKALEEDKEKGLKLLEEASALAYEKAAEARQLGDKETAEKLREIAKEAREAAKKAR
B26: design_606_b60ff77f-1541-4e5f-8260-46d5e5f6b85e_1207_dldesign_0_cycle1_af2pred (protein)
chain: DEEKLKEAAEYLQEAAEYLAELKYLSKDPKNKELAEKAKKILKEAIEKGKKGTPEEALEIAKKAKEEIKKLAKKAKE
B27: design_606_b60ff77f-1541-4e5f-8260-46d5e5f6b85e_1975_dldesign_0_cycle1_af2pred (protein)
chain: AEAESQKVLDTAAELEADLILLGYKKPEIKEQALEDAKKVRRNAREAAGLILKDPEKGKKLAEETEKEGKELIKKYEEEV
B28: design_606_b60ff77f-1541-4e5f-8260-46d5e5f6b85e_1331_dldesign_0_cycle1_af2pred (protein)
chain: SELEKGREVIKKAAEKAKKAAKEAAEKKGDPKKGEEKIKEIKELEEEGAKAEDPKVKSEKAAKIRQIKAEAEFELKK
B29: design_606_b60ff77f-1541-4e5f-8260-46d5e5f6b85e_1086_dldesign_0_cycle1_af2pred (protein)
chain: EKAEKLIKEIKKLAKEAKKSTPEEAKKLLEEAKKLAKEVAKLGPEAAKLAKKALSEAAAAYYENKAENEWKERKEKE
B30: design_606_b60ff77f-1541-4e5f-8260-46d5e5f6b85e_1401_dldesign_0_cycle1_af2pred (protein)
chain: GAKAIAAKAAAYGYEIAAEIYRLDKEVGEKVRKYVVEKAKEAAASDEETAKKIGEEVKKEAEKALEEVKKK
B31: design_606_b60ff77f-1541-4e5f-8260-46d5e5f6b85e_905_dldesign_0_cycle1_af2pred (protein)
chain: DNEEKKKELKEEAEKYKEELLKEKDEALKAGDFESAIFISKKAVKIKKLEEEGKKGNKEEVEKKKEEIKKEAKEALEFYKKNKE
B32: design_606_b60ff77f-1541-4e5f-8260-46d5e5f6b85e_2244_dldesign_0_cycle1_af2pred (protein)
chain: ENKEKVKKAKETLKKARKEAEKAVKKGVLTPEQIARIQEKLHKASELIAEAEQEKGEEGKEKAEKALELAKEVLKEVKEAE
B33: design_606_b60ff77f-1541-4e5f-8260-46d5e5f6b85e_1298_dldesign_0_cycle1_af2pred (protein)
chain: KEEEEKQIKELKEKVEKLKKEAEEAKTAEEALKVFKEARKVGKEARKLAEKASPELAKKAKEVAKEAAKVAELAAEKYAEKKSEEIRK
B34: design_606_b60ff77f-1541-4e5f-8260-46d5e5f6b85e_1000_dldesign_0_cycle1_af2pred (protein)
chain: MSEYEKNLARAEAYADQLLDSAKKTGAAKGPEAEVAATKEAKDAATKYANSLGEEVGKEIKAKMEKEVKAVADAAAKALAA
B35: design_606_b60ff77f-1541-4e5f-8260-46d5e5f6b85e_976_dldesign_0_cycle1_af2pred (protein)
chain: SSEEIEEKNRKVSEVVHHAIKAIKAYADPALRDAYLAKAKAILPDAADALAAQVDAAKTGSTADAILNVADIAWDALT
B36: design_606_b60ff77f-1541-4e5f-8260-46d5e5f6b85e_1622_dldesign_0_cycle1_af2pred (protein)
chain: NDKELSKKVHEGYELVAEYEQDPSFIKKNKEKAKEIAKKAEEAAKAAEEGAKKYPELAKALEKIAKKAKEVAKEAKKVAK
B37: design_606_b60ff77f-1541-4e5f-8260-46d5e5f6b85e_1708_dldesign_0_cycle1_af2pred (protein)
chain: NEAEKKLKKVAEDAEKALSEAIKASKDDPEKQKELKEKLEQVKKLYEEGLKGTPEDMAKAAAEMRQLRSEADYVLSNAK
B38: design_606_b60ff77f-1541-4e5f-8260-46d5e5f6b85e_2076_dldesign_0_cycle1_af2pred (protein)
chain: ATQAEASQAAAEASEARAELEQAAKKLKEEGKEELAKKAEEAAEEARKLLKQAQKADTDTAYKLAQEAKKKLEKELKKAKKA

These binders were tested against VTCN1, Q7Z7D3.
VTCN1, Q7Z7D3, sequence (Q7Z7D3 whole entry): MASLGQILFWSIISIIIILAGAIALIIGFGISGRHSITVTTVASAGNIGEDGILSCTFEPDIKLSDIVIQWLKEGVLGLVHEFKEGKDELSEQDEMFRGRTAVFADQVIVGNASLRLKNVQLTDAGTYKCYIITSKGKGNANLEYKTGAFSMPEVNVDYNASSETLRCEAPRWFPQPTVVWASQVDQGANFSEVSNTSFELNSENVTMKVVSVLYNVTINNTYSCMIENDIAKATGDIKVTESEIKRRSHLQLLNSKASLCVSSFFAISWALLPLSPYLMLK

Row | Binder | binding in a display sort
1 | B1 | not found
2 | B2 | not found
3 | B3 | not found
4 | B4 | not found
5 | B5 | not found
6 | B6 | not found
7 | B7 | not found
8 | B8 | not found
9 | B9 | not found
10 | B10 | not found
11 | B11 | not found
12 | B12 | not found
13 | B13 | not found
14 | B14 | not found
15 | B15 | not found
16 | B16 | not found
17 | B17 | not found
18 | B18 | not found
19 | B19 | not found

Row | Binder | binding in a display sort
20 | B20 | not found
21 | B21 | not found
22 | B22 | not found
23 | B23 | not found
24 | B24 | not found
25 | B25 | not found
26 | B26 | not found
27 | B27 | not found
28 | B28 | not found
29 | B29 | not found
30 | B30 | not found
31 | B31 | not found
32 | B32 | not found
33 | B33 | not found
34 | B34 | not found
35 | B35 | not found
36 | B36 | not found
37 | B37 | not found
38 | B38 | not found

Reference: PMC13494018
